Laboratory results as given in PubChem BioAssay AID651814 (National Center for Advancing Translational Sciences (NCATS), 2012).
In all, about 2,100 compounds went through this assay and about 590 (28%) were called active. Inconclusive results (about 42%) are left out. Calls come from the whole dose curve; as a rule, active = well fitted inhibition curve with a large enough effect; inconclusive = small, poorly fitted or top-dose-only effect; inactive = flat fitted curve, though single readings scatter. The list shows a part of the results.

The compounds below were run against DNA dC->dU-editing enzyme APOBEC-3F (Homo sapiens) (UniProt Q8IUX4) (assay: qHTS for inhibitors of Vif-A3F interactions: Cherry picks). Details: HeLa A3F-eYFP + Vif (tagged APOBEC3F with the HIV-1 protein that degrades it), eYFP fluorescence, 24 h.
Chain of DNA dC->dU-editing enzyme APOBEC-3F (Homo sapiens) (Q8IUX4 whole entry, looked up): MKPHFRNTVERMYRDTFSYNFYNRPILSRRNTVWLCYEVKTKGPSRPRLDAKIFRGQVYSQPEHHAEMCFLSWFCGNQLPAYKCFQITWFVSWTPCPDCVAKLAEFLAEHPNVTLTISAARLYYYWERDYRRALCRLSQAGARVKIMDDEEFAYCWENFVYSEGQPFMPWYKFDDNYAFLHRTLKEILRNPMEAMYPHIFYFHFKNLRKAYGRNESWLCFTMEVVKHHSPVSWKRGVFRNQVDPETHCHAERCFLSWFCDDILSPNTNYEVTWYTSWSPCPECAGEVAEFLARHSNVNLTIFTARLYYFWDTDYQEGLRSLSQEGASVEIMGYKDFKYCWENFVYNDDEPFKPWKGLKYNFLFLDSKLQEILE
Outline: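 Read-out: yellow fluorescence (ex 488 nm, em 500-530 nm) by laser-scanning cytometer after 24 h compound exposure, several concentrations, at 37 deg C. Cells: HeLa line stably co-expressing Vif and C-terminally eYFP-tagged A3F; MG132 served as positive control.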
Note: nearly all actives have a fitted effect of over 70% in size.
Potency is the fitted concentration of half-maximal effect.
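Throughout, for max response: % of control where 0% means no effect; active compounds raise eYFP fluorescence by blocking Vif-driven A3F loss.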

Question: `COC(=O)c1sccc1NC(=S)Nc1cc(C)cc(C)c1` was tested. Which max response did it give?
Answer: The max response was -0.135% (inactive).

Question: Which Potency does the source give for `Cc1nnc(NC(=O)c2sc3nc(-c4cccs4)cc(C(F)(F)F)c3c2N)s1` here?
Answer: The Potency was 7.31 µM (active).

Question: Which Potency does the source give for `CCOC(=O)c1ccc(NC(=O)CSc2nc(-c3ccc(F)cc3)cc(C(F)(F)F)c2C#N)cc1` here?
Answer: Its Potency is 18.4 µM (active).

Question: `Cc1cc(C)cc(NC(=O)Cn2cc(C(=O)C3CCCCC3)c3ccccc32)c1` was tested. Which Potency did it give?
Answer: The Potency was 18.4 µM (active).

Question: Which max response does the source give for `Cc1cc(C)nc(-n2nc(C)cc2NC(=O)c2ccc(F)cc2F)n1` here?
Answer: The max response was -0.0521% (inactive).

Question: How did the max response turn out when `Cc1ccccc1NC(=O)CSC1=C(C#N)C(c2ccsc2)CC(=O)N1` (stereo not drawn) was run?
Answer: The max response was -7.98% (inactive).

Question: Which Potency does the source give for `C[n+]1ccc(/C=C/c2c[nH]c3ccccc23)cc1` here?
Answer: Its Potency is 9.2 µM (active).

Question: Which Potency does the source give for `Cc1ccc2[nH]cc(/C=C/c3cc[n+](C)cc3)c2c1` here?
Answer: The Potency was 1.4 µM (active).

Question: How did the max response turn out when `O=C(Nc1ccc(N2CCOCC2)cc1)c1cccc2ccccc12` was run?
Answer: Its max response is -29.2% (inactive).

Question: With `CN(C)c1ccc(/C=C/c2ccnc3c(Cl)cccc23)cc1` as the compound, how does the Potency read?
Answer: Its Potency is 4.11 µM (active).

Question: With `N=c1n(CC(=O)c2ccc([N+](=O)[O-])cc2)c2ccccc2n1Cc1ccccc1` as the compound, how does the Potency read?
Answer: The Potency was 14.6 µM (active).

Question: How did the Potency turn out when `COc1ccc(-c2ccc3c(c2)S(=O)(=O)c2cccc(C(=O)NCCOc4ccccc4)c2C3=O)cc1OC` was run?
Answer: The Potency was 15.8 µM (active).

Question: How did the max response turn out when `Cc1ccccc1N1C(=O)c2cccc3c(N(C)CCO)ccc(c23)C1=O` was run?
Answer: The max response was -29.5% (inactive).

Question: Which max response does the source give for `Fc1cccc(Cc2c(-c3ccco3)nc3ccc(Br)cn23)c1` here?
Answer: Its max response is -28.7% (inactive).

Question: `Cc1ccc(NC(=S)NC(=O)c2ccc(F)cc2)cc1S(=O)(=O)Nc1cccc(Cl)c1` was tested. Which max response did it give?
Answer: Its max response is -16.8% (inactive).

Question: For `CCCCCCc1cc2cc(-c3nnc(-c4ccccc4O)o3)c(=O)oc2cc1O`, which max response is on record?
Answer: Its max response is 6.08% (inactive).

Question: With `COC(=O)C1=C(Nc2ccc(C)cc2)C=C(C)C(C(=O)OC)C1c1cccc(OC)c1` (stereo not drawn) as the compound, how does the max response read?
Answer: The max response was -20.5% (inactive).

Question: Which max response does the source give for `COCCCN(C(C)=O)c1nc(-c2ccc(OC)cc2)cs1` here?
Answer: Its max response is -29.1% (inactive).

Question: With `CN1CCN(c2nc3ccccc3nc2NS(=O)(=O)c2ccc(Br)cc2)CC1` as the compound, how does the max response read?
Answer: The max response was -2.09% (inactive).

Question: Which Potency does the source give for `COc1cc(N2CCCC2)c(OC)cc1/C=C(/C#N)c1ccc(F)cc1` here?
Answer: Its Potency is 20.6 µM (active).

Question: Which Potency does the source give for `N#Cc1c(C(F)(F)F)cc(-c2cccs2)nc1SCC(=O)Nc1cccc(C(F)(F)F)c1` here?
Answer: The Potency was 18.4 µM (active).

Question: How did the max response turn out when `CCOC(=O)c1c(NC(=O)CSc2nc3ccc(OC)cc3[nH]2)sc2c1CC(C)(C)NC2(C)C` was run?
Answer: The max response was -17.3% (inactive).

Question: With `CS(=O)(=O)Nc1ccc(C2=NN(S(C)(=O)=O)C(c3ccc4c(c3)OCO4)C2)cc1` (stereo not drawn) as the compound, how does the Potency read?
Answer: The Potency was 17.7 µM (active).

Question: For `COc1ccc(OC)c(/C=C/c2nc3ccccc3[nH]c2=O)c1`, which Potency is on record?
Answer: Its Potency is 18.4 µM (active).

Question: Which Potency does the source give for `CN1C2CCC1/C(=C/c1cccn1C)C(=O)/C2=C\c1cccn1C` here?
Answer: The Potency was 16.4 µM (active).

Question: For `N#Cc1c(-c2ccccc2F)cc(C2CC2)nc1SCC(=O)c1cccs1`, which Potency is on record?
Answer: The Potency was 17.7 µM (active).

Question: Which max response does the source give for `O=C(NC(=S)Nc1ccc(-c2ccccc2)cc1)c1ccccc1` here?
Answer: Its max response is 1.35% (inactive).

Question: Which Potency does the source give for `CCOC(=O)CSc1nc2c(c(=O)[nH]1)C(C)(CC)Cc1ccccc1-2` (stereo not drawn) here?
Answer: The Potency was 8.2 µM (active).

Question: For `COc1cc(-c2noc(C)c2/C=C/c2ccc(OC(C)=O)cc2)cc(OC)c1OC`, which Potency is on record?
Answer: The Potency was 0.627 µM (active).

Question: With `C/C(CCC(C)C)=N\NC(=S)NCc1ccccc1` as the compound, how does the max response read?
Answer: The max response was -4.2% (inactive).

Question: For `CCN(CC)C(=O)Cn1c(=O)n(-c2ccccc2)c(=O)c2c3c(sc21)CCC3`, which max response is on record?
Answer: The max response was 1.37% (inactive).

Question: `COc1cc(/C=C2\SC(=S)N(NC(=O)c3ccccc3OC)C2=O)ccc1O` was tested. Which max response did it give?
Answer: The max response was -7.76% (inactive).

Question: For `Cc1cccc(-n2c(N)c(-c3nc4ccccc4n3C)c3nc4ccccc4nc32)c1`, which max response is on record?
Answer: The max response was -0.799% (inactive).
